Source: the supplement of paper PMC8728848
Many of the other results were omitted from the sample, so the strongest signals are more common in it than they were.

Columns and labels:
Test in all cases: glycan array binding signal (z-score within array); higher = stronger binding
Settings in all cases: glycan notation: IUPAC condensed, linker removed
[1] = biological target: Fuc(a1-2)Gal(b1-3)GlcNAc(b1-2)Man(a1-3)[Fuc(a1-2)Gal(b1-3)GlcNAc(b1-2)Man(a1-6)]Man(b1-4)GlcNAc(b1-4)[Fuc(a1-6)]GlcNAc
Outline: (§1)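 The Consortium for Functional Glycomics database supplied 3228 glycan arrays, of which those lacking an available protein sequence were dropped. The binding signal, a within-array Z-score, was averaged across arrays of the same protein sequence and across linkers. Negative scores can be read as non-binding.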

[2] = biological target: Fuc(a1-2)Gal(b1-3)[Fuc(a1-4)]GlcNAc
Outline: as §1

[3] = biological target: Fuc(a1-2)Gal(b1-3)[Fuc(a1-4)]GlcNAc(b1-2)Man(a1-3)[Fuc(a1-2)Gal(b1-3)[Fuc(a1-4)]GlcNAc(b1-2)Man(a1-3)]Man(b1-4)GlcNAc(b1-4)GlcNAc
Outline: as §1

[4] = biological target: Fuc(a1-2)Gal(b1-3)[Fuc(a1-4)]GlcNAc(b1-2)Man(a1-3)[Fuc(a1-2)Gal(b1-3)[Fuc(a1-4)]GlcNAc(b1-2)Man(a1-6)]Man(b1-4)GlcNAc(b1-4)[Fuc(a1-6)]GlcNAc(b1-4)[Fuc(a1-6)]GlcNAc
Outline: as §1

[5] = biological target: Fuc(a1-2)Gal(b1-4)GlcNAc(b1-2)Man(a1-3)[Fuc(a1-2)Gal(b1-4)GlcNAc(b1-2)Man(a1-6)]Man(b1-4)GlcNAc(b1-4)[Fuc(a1-6)]GlcNAc
Outline: as §1

[6] = biological target: Fuc(a1-2)Gal(b1-4)GlcNAc(b1-3)Gal(b1-4)GlcNAc(b1-2)Man(a1-3)[Fuc(a1-2)Gal(b1-4)GlcNAc(b1-3)Gal(b1-4)GlcNAc(b1-2)Man(a1-6)]Man(b1-4)GlcNAc(b1-4)GlcNAc
Outline: as §1

[7] = biological target: Fuc(a1-2)Gal(b1-4)[Fuc(a1-3)]GlcNAc
Outline: as §1

[8] = biological target: Fuc(a1-2)Gal3S(b1-4)GlcNAc
Outline: as §1

[9] = biological target: Fuc(a1-2)Gal6S(b1-3)GlcNAc6S
Outline: as §1

[10] = biological target: Fuc(a1-2)Gal6S(b1-4)Glc6S
Outline: as §1

[11] = biological target: Fuc(a1-2)[GalNAc(a1-3)]Gal(b1-3)GalNAc(a1-3)[Fuc(a1-2)]Gal(b1-4)GlcNAc
Outline: as §1

[12] = biological target: Fuc(a1-2)[GalNAc(a1-3)]Gal(b1-3)GalNAc(b1-3)Gal(a1-4)Gal(b1-4)Glc
Outline: as §1

[13] = biological target: Fuc(a1-3)[Gal(b1-4)]GlcNAc(b1-6)GalNAc
Outline: as §1

[14] = biological target: Fuc(a1-3)[Gal(b1-4)]GlcNAc6S
Outline: as §1

Gal(a1-2)Gal = biological target: Gal(a1-2)Gal
Outline: as §1

[15] = biological target: Gal(a1-3)Gal(b1-3)GlcNAc(b1-2)Man(a1-3)[Gal(a1-3)Gal(b1-3)GlcNAc(b1-2)Man(a1-6)]Man(b1-4)GlcNAc(b1-4)GlcNAc
Outline: as §1

[16] = biological target: Gal(a1-3)Gal(b1-3)GlcNAc(b1-6)GalNAc
Outline: as §1

[17] = biological target: Gal(a1-3)Gal(b1-4)[Fuc(a1-3)]GlcNAc(b1-2)Man(a1-3)[Gal(a1-3)Gal(b1-4)[Fuc(a1-3)]GlcNAc(b1-2)Man(a1-6)]Man(b1-4)GlcNAc(b1-4)GlcNAc
Outline: as §1

[18] = biological target: Gal(a1-4)Gal(b1-3)GlcNAc(b1-2)Man(a1-3)[Gal(a1-4)Gal(b1-3)GlcNAc(b1-2)Man(a1-6)]Man(b1-4)GlcNAc(b1-4)GlcNAc
Outline: as §1

[19] = biological target: Gal(a1-4)Gal(b1-4)GlcNAc(b1-3)Gal(b1-4)Glc
Outline: as §1

[20] = biological target: Gal(b1-3)[Fuc(a1-4)]GlcNAc(b1-2)Man(a1-3)[Gal(b1-3)[Fuc(a1-4)]GlcNAc(b1-2)Man(a1-6)]Man(b1-4)GlcNAc(b1-4)[Fuc(a1-6)]GlcNAc
Outline: as §1

[21] = biological target: Gal(b1-3)[Neu5Ac(b2-6)]GalNAc
Outline: as §1

[22] = biological target: Gal(b1-4)GlcNAc(b1-2)Man(a1-3)[Gal(b1-4)GlcNAc(b1-2)Man(a1-6)][GlcNAc(b1-4)]Man(b1-4)GlcNAc(b1-4)[Fuc(a1-6)]GlcNAc
Outline: as §1

[23] = biological target: Gal(b1-4)GlcNAc(b1-2)[Gal(b1-4)GlcNAc(b1-6)]Man(a1-6)[Gal(b1-4)GlcNAc(b1-2)Man(a1-3)]Man(b1-4)GlcNAc(b1-4)GlcNAc
Outline: as §1

[24] = biological target: Gal(b1-4)GlcNAc(b1-3)Gal(b1-3)GalNAc
Outline: as §1

B1: OGAA (protein)
chain: MVQKESQATLEERESELSSNPAASAGASLEPPAAPAPGEDNPAGAGGAAVAGAAGGARRFLCGVVEGFYGRPWVMEQRKELFRRLQKWELNTYLYAPKDDYKHRMFWREMYSVEEAEQLMTLISAAREYEIEFIYAISPGLDITFSNPKEVSTLKRKLDQVSQFGCRSFALLFADIDHNMCAADKEVFSSFAHAQVSITNEIYQYLGEPETFLFCPTEYCGTFCYPNVSQSPYLRTVGEKLLPGIEVLWTGPKVVSKEIPVESIEEVSKIIKRAPVIWDNIHANDYDQKRLFLGPYKGRSTELIPRLKGVLTNPNCEFEANYVAIHTLATWYKSNMNGVRKDVVMTDSEDSTVSIQIKLENEGSDEDIETDVLYSPQMALKLALTEWLQEFGVPHQY
glycan array binding signal (z-score) [1]: 0.026 | glycan array binding signal (z-score) [2]: -0.076 | glycan array binding signal (z-score) [3]: 0.285 | glycan array binding signal (z-score) [4]: 0.251 | glycan array binding signal (z-score) [5]: 0.206 | glycan array binding signal (z-score) [6]: 0.006 | glycan array binding signal (z-score) [7]: -0.07 | glycan array binding signal (z-score) [8]: -0.06 | glycan array binding signal (z-score) [9]: 1.74 | glycan array binding signal (z-score) [10]: 0.205 | glycan array binding signal (z-score) [11]: 22.9 | glycan array binding signal (z-score) [12]: 8.04 | glycan array binding signal (z-score) [13]: 0.242 | glycan array binding signal (z-score) [14]: -0.107 | glycan array binding signal (z-score) (Gal(a1-2)Gal): 0.002 | glycan array binding signal (z-score) [15]: 0.031 | glycan array binding signal (z-score) [16]: -0.107 | glycan array binding signal (z-score) [17]: 0.644 | glycan array binding signal (z-score) [18]: -0.007 | glycan array binding signal (z-score) [19]: -0.098 | glycan array binding signal (z-score) [20]: 0.357 | glycan array binding signal (z-score) [21]: -0.096 | glycan array binding signal (z-score) [22]: -0.009 | glycan array binding signal (z-score) [23]: -0.08 | glycan array binding signal (z-score) [24]: -0.11
